Assay [1] has as its target Retinoic acid receptor RXR-alpha (Homo sapiens) (UniProt P19793). Kind of assay: qHTS assay to identify small molecule agonists of the RXR signaling pathway (AID 1159527; calls by dose curve; also: nearly all actives have a fitted effect of over 35% in size). The method, boiled down: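 qHTS of the Tox21 10K library in GeneBLAzer RXR-alpha HEK 293T cells carrying a beta-lactamase reporter […]; 16 hr treatment, 9-cis retinoic acid as agonist control, FRET read-out.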
(In general: qHTS replaces the single test concentration by a dilution series.)

Assay [2] is described as follows: qHTS assay to identify small molecule antagonists of the retinoid acid receptor (RAR) signaling pathway - cell viability counter screen (AID 1159551). Also: nearly all actives have a fitted effect of over 35% in size. The method, boiled down:
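Retinol-stimulated (1 uM final) C3RL4 cells, compound 6 h, 37 C; readout CellTiter-Glo luminescence (ATP) after 30 min RT incubation.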

Assay [3] can be described thus: qHTS assay to identify small molecule antagonists of the retinoic acid receptor (RAR) signaling pathway (AID 1159552; also: nearly all actives have a fitted effect of over 50% in size). The method, boiled down: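 Quantitative HTS in C3RL4 RARE-luciferase reporter cells. Compounds were added with 1 uM (final) retinol; luminescence was read after 6 hr.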
Assay [4] in a line: qHTS assay to identify small molecule agonists of the retinoic acid receptor (RAR) signaling pathway (AID 1159553). The method, boiled down: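 Reporter readout comes from luciferase under RARE control in C3RL4 cells; compound exposure lasts 6 hr at 37 C in 5% CO2, and luminescence is recorded following a 30 min room-temperature incubation with reagent.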
A short description of assay [5]: qHTS assay to identify small molecule antagonists of the estrogen related receptor (ERR) signaling pathway from Tox21 library - cell viability counter screen (AID 1224834). Also: nearly all actives have a fitted effect of over 30% in size. The method, boiled down:
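After 17.5 h of compound exposure at 37 C, ERR cells are incubated with CellTiter-Fluor for 30 min and fluorescence intensity serves as the viability measure.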

The nature of assay [6]: qHTS assay to identify small molecule agonists of the constitutive androstane receptor (CAR) signaling pathway - cell viability counter screen (AID 1224836). Also: series mostly up to about 92 µM; nearly all actives have a fitted effect of over 45% in size. The method, boiled down:
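Counter screen multiplexed with the CAR reporter readout: HepG2 cells co-transfected with hCAR and the CYP2B6-2.2kb construct receive a 15-concentration compound series and 0.75 uM PK11195 (final), then CellTiter-Fluor fluorescence is read after 23 h.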

The nature of assay [7]: qHTS assay to identify small molecule antagonists of the constitutive androstane receptor (CAR) signaling pathway - cell viability counter screen (AID 1224837). Also: series mostly up to about 92 µM; nearly all actives have a fitted effect of over 45% in size. The method, boiled down: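 Counter screen run in HepG2-CYP2B6-hCAR cells: 4 hr settle, compound titration (15 concentrations) with 50 nM CITCO, 23 hr at 37 C/5% CO2, CellTiter-Fluor fluorescence.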
Assay [8] addresses Nuclear receptor subfamily 1 group I member 3 (Homo sapiens) (UniProt Q14994). Kind of assay: qHTS assay to identify small molecule antagonists of the constitutive androstane receptor (CAR) signaling pathway (AID 1224838).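 Also: HepG2 cells stably expressing hCAR with CYP2B6 luciferase reporter stimulated by CITCO; nearly all actives have a fitted effect of over 40% in size.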 The method, boiled down: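 Cell line: HepG2 double-stable for hCAR and CYP2B6-2.2kb reporter. Agonist: CITCO, 50 nM final. Compounds: 15 concentrations, 24 h, 37 C. Detection: ONE-Glo luminescence.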

Assay [9] can be described thus: qHTS assay to identify small molecule antagonists of the estrogen related receptor signaling pathway with the pleiotropic PPARgamma coactivator (PGC) from Tox21 10K library - cell viability counter screen (AID 1224840; active = well fitted cell-killing curve with a large enough effect in the repeat runs, not every such curve was filed as active; also: nearly all actives have a fitted effect of over 40% in size). The method, boiled down: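 Following seeding of 2,000 PGC/ERR cells/well and 6 hours' incubation, test compounds were delivered in DMSO. The plates then sat 17.5 hours at 37 C before a fluorogenic live-cell protease reagent (CellTiter-Fluor) was read after 30 min.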

Assay [10] is described as follows: qHTS assay to identify small molecule antagonists of the estrogen related receptor signaling pathway with the pleiotropic PPARgamma coactivator (PGC) from Tox21 10K library (AID 1224841; call rule not given here; also: series mostly up to about 92 µM; actives are mostly falling curves and most rising ones were filed inactive; nearly all actives have a fitted effect of over 50% in size). The method, boiled down:
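qHTS antagonist format: PGC/ERR cells, 2k/well, compound in DMSO by pin transfer after 6 h attachment, 18 h treatment at 37 C, One-Glo luminescence read at 30 min.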

Assay [11] can be described thus: qHTS assay to identify small molecule agonists of the estrogen related receptor signaling pathway with the pleiotropic PPARgamma coactivator (PGC) from Tox21 10K library (AID 1224842). Also: nearly all actives have a fitted effect of over 15% in size. The method, boiled down:
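Luminescence from One-Glo (30 min, room temperature) measured after PGC/ERR cells had 18 h at 37 C with pinned compound (23 nL in DMSO). Cells had been seeded at 2,000 per well and pre-incubated 6 h.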

Assay [12] can be described thus: qHTS assay to identify small molecule agonists of the hypoxia (HIF-1) signaling pathway - cell viability counter screen (AID 1224844; calls by dose curve; also: nearly all actives have a fitted effect of over 50% in size). The method, boiled down:
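Cells (HRE-bla ME-180, 2,000 per well) sat 5 hrs at 37C, got compound for 17 hrs, were read for CCF4-AM FRET, and were finally lysed with CellTiter-Glo for a 30 min room-temperature luminescence read.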

Assay [13] can be described thus: qHTS assay to identify small molecule agonists of H2AX (AID 1224845; active = well fitted activation curve with a large enough effect in the signal ratio in the repeat runs, not every such curve was filed as active; the % refers to the signal ratio). The method, boiled down:
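Phospho-H2AX Ser139 measured by HTRF (ex 320 nm; em 665 and 620 nm) after 24 hr antibody incubation. Compounds, 15 concentrations, 0.76% DMSO, were applied to CHO-K1 cells for 3hr at 37C before lysis.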

Assay [14] is described as follows: qHTS assay to identify small molecule agonists of the hypoxia (HIF-1) signaling pathway (AID 1224846; active = well fitted activation curve with a large enough effect in the signal ratio in the repeat runs, not every such curve was filed as active; the % refers to the signal ratio). The method, boiled down:
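A low-serum medium (0.5% dialyzed FBS) holding 2,000 HRE-bla ME-180 cells per well is preincubated for 5 hrs, dosed with compounds by pintool, and kept a further 17 hrs at 37C, 5% CO2 before CCF4-AM FRET detection of beta-lactamase.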

Assay [15] is described as follows: qHTS assay to identify small molecule agonists of H2AX - cell viability counter screen (AID 1224847; calls by dose curve; also: top concentration of the series differs between compounds; nearly all actives have a fitted effect of over 30% in size). The method, boiled down: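 We seed wild-type CHO-K1 cells overnight, treat them for 3 hr at 37C with compounds in 15-concentration series, and quantify remaining viability by CellTiter-Glo luminescence.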
Assay [16] is described as follows: qHTS assay to identify small molecule antagonists of the estrogen related receptor (ERR) signaling pathway from Tox21 library (AID 1224848). Also: nearly all actives have a fitted effect of over 50% in size. Also: potency is read from the fitted curve at half-maximal effect. The method, boiled down:
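Reading was by luminescence 30 min after ONE-Glo addition. Before that, ERR cells at 2,000 per well had rested 6 h at 37 C/5% CO2 and then received pin-tooled compounds in DMSO for 18 h at 37 C.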

Assay [17] in a line: qHTS assay to identify small molecule agonists of the RXR signaling pathway - cell viability counter screen (AID 1159529). The method, boiled down: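 Cell viability is measured by CellTiter-Glo luminescence, 30 min at room temperature, in wells already read for beta-lactamase. Engineered HEK 293T cells (RXR-alpha-UAS-bla) are dosed 16 hr at 37 C. Tetraoctyl ammonium bromide serves as positive control.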

Assay [18] has as its target Luciferin 4-monooxygenase (Photinus pyralis) (UniProt P08659). Kind of assay: qHTS assay to identify small molecule inhibitors of firefly luciferase (AID 1224835). Also: series mostly up to about 120 µM; nearly all actives have a fitted effect of over 25% in size. The method, boiled down: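 Inhibition of purified Photinus luciferase is measured by luminescence. Substrate levels (D-luciferin, ATP) sit at their KM values. Each compound is tested in a concentration series.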

Assay [19] concerns the target Nuclear receptor subfamily 1 group I member 3 (Homo sapiens) (UniProt Q14994). Kind of assay: qHTS assay to identify small molecule agonists of the constitutive androstane receptor (CAR) signaling pathway (AID 1224839). Also: series mostly up to about 92 µM; nearly all actives have a fitted effect of over 15% in size. The method, boiled down:
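A 15-concentration quantitative screen uses HepG2 cells co-transfected stably with human CAR and CYP2B6-2.2kb reporter. Treatment lasts 24 h with 0.75 uM PK11195 final present; ONE-Glo luminescence is the signal.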

Assay [20] deals with Thyrotropin receptor (Homo sapiens) (UniProt P16473). Kind of assay: qHTS assay to identify small molecule agonists of the thyroid stimulating hormone receptor (TSHR) signaling pathway (AID 1224843; calls by dose curve; also: nearly all actives have a fitted effect of over 45% in size). The method, boiled down: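 HEK293 cells stably bearing the thyrotropin receptor were plated at 800 cells/well and challenged with compound (30 min, RT). Accumulated cAMP was quantified via cAMP-d2 competing for cryptate-tagged antibody.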
Sequence of Thyrotropin receptor (Homo sapiens) (P16473 whole entry, looked up): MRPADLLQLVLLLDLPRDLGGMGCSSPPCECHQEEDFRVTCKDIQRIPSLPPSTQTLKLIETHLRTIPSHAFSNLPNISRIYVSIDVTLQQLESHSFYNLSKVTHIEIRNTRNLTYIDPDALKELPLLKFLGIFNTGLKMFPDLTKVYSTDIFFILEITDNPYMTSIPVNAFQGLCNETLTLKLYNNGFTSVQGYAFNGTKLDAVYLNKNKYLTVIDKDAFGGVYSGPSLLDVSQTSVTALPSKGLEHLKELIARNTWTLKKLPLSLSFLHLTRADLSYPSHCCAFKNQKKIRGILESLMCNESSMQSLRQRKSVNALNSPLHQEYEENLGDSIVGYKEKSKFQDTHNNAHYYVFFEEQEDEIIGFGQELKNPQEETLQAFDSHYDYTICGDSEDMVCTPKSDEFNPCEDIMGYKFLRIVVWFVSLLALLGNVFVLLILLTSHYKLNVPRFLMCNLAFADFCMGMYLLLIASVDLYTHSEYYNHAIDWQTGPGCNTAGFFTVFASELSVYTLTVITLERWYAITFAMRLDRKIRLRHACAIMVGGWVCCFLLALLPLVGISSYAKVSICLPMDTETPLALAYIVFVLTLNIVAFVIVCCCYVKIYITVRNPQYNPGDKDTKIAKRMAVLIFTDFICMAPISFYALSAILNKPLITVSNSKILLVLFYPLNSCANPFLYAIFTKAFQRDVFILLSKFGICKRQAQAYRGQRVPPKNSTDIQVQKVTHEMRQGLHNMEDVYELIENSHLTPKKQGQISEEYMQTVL

Results filed as inconclusive are left out. Unmarked numbers belong to inactive results. The source made the active and inactive calls. Unless noted, calls follow the shape of the dose curve; as a rule, active = well fitted curve in the direction sought with a large enough effect in the repeat runs; inconclusive = weak or mixed curves; inactive = no such curve, though single readings can be large; an effect the other way counts as inactive or inconclusive.
% is scaled to controls: 0 for no effect and ±100 for the full control effect.

Sequence of Nuclear receptor subfamily 1 group I member 3 (Homo sapiens) (Q14994 whole entry, looked up): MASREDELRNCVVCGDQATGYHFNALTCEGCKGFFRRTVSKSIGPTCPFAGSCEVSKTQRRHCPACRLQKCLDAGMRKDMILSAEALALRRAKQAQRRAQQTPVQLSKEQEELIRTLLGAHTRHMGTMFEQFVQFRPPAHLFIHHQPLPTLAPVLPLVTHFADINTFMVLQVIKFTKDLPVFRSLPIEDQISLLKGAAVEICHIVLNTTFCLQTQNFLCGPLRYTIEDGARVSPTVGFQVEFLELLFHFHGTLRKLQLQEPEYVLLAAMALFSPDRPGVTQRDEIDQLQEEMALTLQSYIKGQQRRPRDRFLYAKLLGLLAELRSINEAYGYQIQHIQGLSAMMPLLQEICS
Sequence of Luciferin 4-monooxygenase (Photinus pyralis) (P08659 whole entry, looked up): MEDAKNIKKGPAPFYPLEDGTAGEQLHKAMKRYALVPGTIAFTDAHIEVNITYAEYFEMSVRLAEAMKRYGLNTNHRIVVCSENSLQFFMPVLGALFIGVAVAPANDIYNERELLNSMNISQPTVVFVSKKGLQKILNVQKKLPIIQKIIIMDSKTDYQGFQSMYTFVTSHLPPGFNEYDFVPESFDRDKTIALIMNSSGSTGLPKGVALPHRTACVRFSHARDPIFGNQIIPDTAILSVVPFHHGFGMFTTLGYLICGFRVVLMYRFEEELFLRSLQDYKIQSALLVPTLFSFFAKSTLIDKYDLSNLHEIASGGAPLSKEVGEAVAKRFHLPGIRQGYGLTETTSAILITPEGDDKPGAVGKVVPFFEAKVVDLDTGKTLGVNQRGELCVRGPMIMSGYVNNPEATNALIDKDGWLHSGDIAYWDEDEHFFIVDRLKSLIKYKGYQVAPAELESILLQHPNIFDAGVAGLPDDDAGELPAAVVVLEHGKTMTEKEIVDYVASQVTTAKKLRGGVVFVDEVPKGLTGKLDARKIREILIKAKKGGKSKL
Sequence of Retinoic acid receptor RXR-alpha (Homo sapiens) (P19793 whole entry, looked up): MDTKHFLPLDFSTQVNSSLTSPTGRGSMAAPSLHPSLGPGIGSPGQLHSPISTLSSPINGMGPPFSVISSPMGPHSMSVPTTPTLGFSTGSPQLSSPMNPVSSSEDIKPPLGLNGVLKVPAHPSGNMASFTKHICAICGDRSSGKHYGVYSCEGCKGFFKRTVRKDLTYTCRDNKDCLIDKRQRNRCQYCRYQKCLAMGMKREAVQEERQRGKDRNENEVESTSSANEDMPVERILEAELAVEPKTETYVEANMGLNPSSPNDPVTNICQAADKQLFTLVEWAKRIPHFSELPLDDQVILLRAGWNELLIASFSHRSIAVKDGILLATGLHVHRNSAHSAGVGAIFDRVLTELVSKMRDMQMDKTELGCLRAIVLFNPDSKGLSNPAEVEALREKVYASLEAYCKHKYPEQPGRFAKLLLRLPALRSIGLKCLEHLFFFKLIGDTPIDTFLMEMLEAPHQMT

On to `CCC(=O)CC`, for which the Potency result in assay [1], in assay [4], in assay [8] and in [16] was “inactive” throughout. The result in assay [2], in assay [3], in assay [5], in assay [6], in assay [7] and in [9] was inactive. In addition, the result in [10], in [11], in assay [12], in assay [13], in [14] and in assay [15] was inactive.

Take `O=C(CCCCC(=O)Nc1c(I)cc(I)c(C(=O)O)c1I)Nc1c(I)cc(I)c(C(=O)O)c1I`: the call in assay [17], in [2], in [3], in [5], in assay [6] and in [7] was inactive. The compound was called inactive in assay [9], in assay [11], in assay [20], in assay [12] and in [15]. Moreover, the Potency result in assay [4], in assay [18], in assay [8] and in assay [19] was “inactive” each time. Also, in assay [16], the Potency was 21.1 µM (active).

Consider `CC(C)[C@H]1CC[C@H](C)C[C@@H]1O`, for which the compound was called inactive in assay [2], in assay [3], in [5], in [6], in assay [7] and in assay [9]. Moreover, the result in assay [20], in [13], in assay [14] and in assay [15] was inactive. Besides, the Potency result in [4], in [18], in [8] and in assay [19] was “inactive” throughout.

As for `CCCCCCCCCOC(=O)CCCCC(=O)OCCCCCCC`, the compound was called inactive in assay [17], in assay [2], in [3], in assay [5], in assay [6] and in assay [9]. Besides, the result in [20], in [12], in assay [13], in assay [14] and in assay [15] was inactive. The Potency entry in assay [4], in assay [18] and in assay [19] was “inactive” in each case.

On to `Cc1ccc(C)c([N+](=O)[O-])c1`, for which the compound was classed as inactive in assay [17], in [2], in assay [3], in [5], in assay [6] and in [9]. The compound was classed as inactive in [20], in assay [12], in assay [13], in assay [14] and in [15]. Also, the Potency entry in assay [18], in [8] and in assay [19] was “inactive” in each case.

`CC1(C)Oc2ccc(C#N)cc2[C@@H](N2CCCC2=O)[C@@H]1O`: the call in assay [17], in assay [2], in assay [5], in assay [6], in assay [9] and in [20] was inactive. In addition, the result in assay [12], in assay [13], in [14] and in [15] was inactive. Also, the Potency entry in assay [8] was “inactive”.

With `O=NN(CCCl)C(=O)NC1CCCCC1`, the compound was called inactive in assay [17], in assay [2], in assay [3], in assay [5], in [6] and in assay [7]. The compound was classed as inactive in [9], in assay [20], in assay [13], in assay [14] and in [15]. The Potency result in assay [18] and in [19] was “inactive” each time.

Regarding `C=CC/C=C/C`, the compound was called inactive in assay [17], in assay [2], in [3], in [6], in assay [7] and in assay [9]. Besides, the compound was classed as inactive in assay [20], in [13], in [14] and in assay [15]. Moreover, the Potency result in assay [4] and in assay [18] was “inactive” throughout.

Take `CCCCCCCCCCCCCCCCCCOCCO`: the activity change, negative = cytotoxicity is -0.661% [at 15.8 µM] in assay [17]; -1.36% [at 19 µM] in assay [2]; 0.177% [at 19 µM] in [7]; 16.8% [at 15.8 µM] in [12]; -6.52% [at 31.6 µM] in assay [15]. Besides, the values for the activity, negative = inhibition in assay [3] and in [8] were -13.7% [at 19 µM] and -10.5% [at 19 µM], respectively. Besides, the viability change, negative = cytotoxic was -3.06% [at 19 µM] in [5], -7.83% [at 19 µM] in [6] and -0.639% [at 19 µM] in assay [9]. Also, in assay [18], the activity change, negative = inhibition was -2.69% [at 23.6 µM]. For the same compound, the figures for the activation in assay [19], in [20] and in assay [14] were -0.275% [at 19 µM], -2.81% [at 19 µM] and 0.444% [at 15.8 µM], respectively. Further, the activation (H2AX phosphorylation) in assay [13] is -3.63% [at 31.6 µM].

The values above are taken from PubChem BioAssay (Tox21).
